# NR2F2 inh: NR2F2 (human) inhibition, primary screen. P24468. HEK293T NGFI-A luciferase reporter, luminescence. inhibition, % at 8.6 µM. 370,000 tested, 0.7% active. AID 686940;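 active means inhibition above a per-plate cutoff, mean inhibition of test wells between control levels plus 3 SD, cut at about 38% in these data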;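 further: cells cotransfected with COUP-TFII expression vector driving the NGFI-A reporter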
# SRC3 inh: human NCOA3 inhibition. HEK293 GAL4-SRC3 luciferase reporter, luminescence. inhibition, % at 3.6 µM. 360,000 tested, 0.17% active. AID 588352. Q9Y6Q9;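 active means inhibition above a per-campaign cutoff, the mean of all compounds plus 3 SD, cut at about 60% in these data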;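 further: higher means less SRC3-driven luciferase light from the GAL4 reporter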
# SRC1 inh: inhibitors of human steroid receptor coactivator 1 (SRC1) | Q15788 | HEK293 GAL4-SRC1 luciferase reporter, luminescence | inhibition, % at 3.6 µM | 360,000 tested, 0.12% active | AID 588354;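 active means inhibition above the campaign mean plus 3 SD, with each screening campaign given its own cutoff, cut at about 60% in these data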
# LRH-1 inv ag: inverse agonists of human LRH-1 (NR5A2). 360,000 tested, 0.13% active. HEK293T StAR-luciferase reporter, LRH-1 transfected, 24 h. inhibition, % at 3.6 µM. AID 602396;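 active means inhibition above the mean inhibition of all tested compounds plus 3 SD, cut at about 73% in these data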
# SRC2 inh: inhibits human steroid receptor coactivator 2; inhibition, % at 9 µM; AID 651957; HEK293 GAL4-SRC2 luciferase reporter, luminescence; 370,000 tested, 0.17% active; Q15596;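 active means inhibition above the mean inhibition of all tested compounds plus 3 SD, set per campaign, cut at about 52% in these data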
# VP16 Luc counter: counter-screen for COUP-TFII antagonists: inhibitors of VP16. shares compounds with NR2F2 inh. HEK293 Gal4-VP16 luciferase reporter, luminescence. inhibition, % at 8.5 µM. 2,500 tested, 25% active. AID 687007; in the data active means inhibition above about 13%
# NR2F2 inh conf: COUP-TFII (NR2F2) inhibition, confirmation assay. shares compounds with NR2F2 inh. HEK293 NGFI-A luciferase reporter, luminescence. inhibition, % at 8.5 µM. 2,500 tested, 45% active;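 active means mean inhibition over three repeats above a set limit taken from the earlier primary screen, cut at about 38% in these data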
# Numbers stand for hits; 0 = inactive; - = not tested or not shown. Most compounds without a hit are left out; they make up all but 0.81% or so of the library.
SMILES,NR2F2 inh,SRC3 inh,SRC1 inh,LRH-1 inv ag,SRC2 inh,VP16 Luc counter,NR2F2 inh conf
CC1OC2CC(=O)OC2C2=C1C(=O)c1c(O)cccc1C2=O (centres undefined),107.5,95.7,90.6,104.0,95.5,97.2,110.4
CC(C)(C)[C@H](NC(=O)c1cc(Cl)cc(Cl)c1)C(=O)N1CCC[C@H]1C(=O)N[C@H](C#N)CC(=O)O,0,-,-,-,-,-,-
O=C(NC1CCC1)O[C@H]1CC[C@@]23CCCN2C(=O)CCC[C@H]3C1,0,-,-,-,-,-,-
COc1ccc(C(=O)Nc2nc3ccccc3[nH]2)cc1OC,0,0,0,0,0,-,-
COc1cc2c(cc1OC)CN1CCc3cc(OC)c(OC)cc3C1C2 (centres undefined),0,0,0,0,0,-,-
O=c1c2cc3cccnc3nc2ncn1CCc1c[nH]c2ccccc12,44,-,-,-,0,0,0
CC(=O)N1CCN(C(=O)CN2C(=O)CC(C)(C)S(=O)(=O)c3ccccc32)CC1,0,-,-,-,0,-,-
CCOc1ccc(C(=O)Nc2nc3ccccc3[nH]2)cc1OCC,52,0,0,0,0,0,0
CCCCCCc1ccc(NC(=O)[C@@H]2CC=C[C@@H]3CCN(Cc4ccccc4)C(=O)[C@@H]32)cc1,0,-,-,-,-,-,-
O=C(CSc1nnc(Cn2nnc3ccccc32)o1)N(Cc1ccc(F)cc1)c1ccccc1,78.5,0,0,0,0,0,62.2
CN(C)c1ccc(C(=O)/C=C/c2ccccc2)cc1,0,0,0,0,0,-,-
O=S(=O)(c1ccccc1)N1CCC(O)(CSc2ccc(Cl)cc2)CC1,54,0,0,0,0,0,0
O=C(O)CCCc1ccc2c(c1)CCc1ccccc1-2,75,0,0,0,74,57,49
COC(=O)c1ccc(COc2cccc3c2CCN(Cc2cccc(C)c2)C3=O)o1,37.9,0,0,0,0,0,0
CCCC[C@H]1C2CC(OC(=O)NCCCc3ccccc3)C(C2)[C@H]2CCCCN21 (some centres undefined),0,-,-,-,0,-,-
Cc1c(CCC(=O)O)c(=O)oc2cc3oc4c(c3cc12)CCCC4,42,0,0,0,64,59,50
CC[n+]1ccccc1/C=C1\Sc2ccc(C)cc2N1C,60.6,0,0,0,0,0,58.8
Cc1c(CCC(=O)N[C@@H](CC(C)C)C(=O)O)c(=O)oc2cc3oc4c(c3cc12)CCCC4,46,0,0,0,0,21,0
Cc1ccc(C(=O)NC2CCCCN(Cc3cccc(F)c3)C2=O)cc1 (centres undefined),0,-,-,-,0,-,-
COc1cccc(OCC(O)CN2CCC(CN3C(=O)c4cccc5cccc(c45)C3=O)CC2)c1 (centres undefined),0,0,0,0,0,-,-
COc1ccc(-c2sc3ccc(N4CCOCC4)cc3c2C#CCO)cc1,74,0,0,0,0,0,53
CCOC(=O)C(NCc1ccco1)(NC(=O)c1ccccc1)C(F)(F)F (centres undefined),0,0,0,0,0,-,-
Cc1ccc(NC(=O)c2ccccc2)cc1,0,0,0,0,0,-,-
CC(=O)N[C@@H](C)CCc1ccc(Oc2ccc(OC(C)C)nc2)cc1,39,-,-,-,-,0,0
CS(=O)(=O)N(CC(=O)N1CCN(Cc2ccc3c(c2)OCO3)CC1)Cc1ccc(Cl)cc1,40,0,0,0,0,0,0
SMILES,NR2F2 inh,SRC3 inh,SRC1 inh,LRH-1 inv ag,SRC2 inh,VP16 Luc counter,NR2F2 inh conf
N/C(=N\C(=O)OCc1ccccc1)N(Cc1ccccc1)C(C#CC1=CCCCC1)Cc1ccccc1 (centres undefined),0,-,-,-,0,-,-
CCc1ccc(Nc2n[n+](-c3ccccc3)c(-c3c(Cl)cccc3Cl)s2)cc1,66,0,0,0,0,16,0
Cc1ccccc1C(=O)N/N=C/c1ccc([N+](=O)[O-])s1,57.1,0,0,0,0,55.1,44.2
CCN(C(=O)[C@H]1CC(=O)O[C@@H]1c1ccccc1)c1ccccc1,0,-,-,-,0,-,-
Cc1ccc(NC(=O)c2cc(S(=O)(=O)N3CCCCC3)cs2)cc1,48,0,0,0,0,0,0
CC(=O)c1ccc(NC(=O)c2ccc(C)c(S(=O)(=O)N3CCOCC3)c2)cc1,0,0,0,0,0,-,-
COc1cc(C=C2CN(C)C(=O)C2=O)ccc1O,0,0,0,0,0,-,-
Cc1ccc(Cn2cc(CN(C(C)(C)C)S(=O)(=O)c3ccccc3Br)nn2)cc1,0,-,-,-,0,-,-
CN1CCN(c2ccc(-c3ccc4ccccc4n3)cc2)CC1,89.5,79.5,79.3,73.7,75.6,52.0,90.5
CC(C)(CCl)C(=O)Nc1ccc(OC(F)(F)F)cc1,0,0,0,0,0,-,-
COc1ccc(-c2cc3nc(NCc4ccc(N(C)C)cc4)n(C)c(=O)c3s2)cc1OC,39.1,0,0,0,0,0,55.6
COc1cccc(N(C(=O)c2snc(C(N)=O)c2N)C(C(=O)NCC2CCCO2)c2cccs2)c1 (centres undefined),0,0,0,0,0,-,-
C=CCc1c(OC(C)=O)c2ccccc2n(C)c1=O,40,0,0,0,0,0,0
CCOC(=O)c1c(CN2CCN(CCO)CC2)n(-c2ccccc2)c2cc(Br)c(O)cc12,43,0,0,0,0,0,0
O=C(CN1C(=O)C(c2ccc(F)cc2)=NC12CCCC2)Nc1ccc(F)cc1,39,0,0,0,0,0,0
CC(CCCC(C)(C)O)NC(=O)c1cc(COc2ccc3ncccc3c2)on1 (centres undefined),60,0,0,0,0,0,48
C=CCn1c(Cc2cccs2)nnc1SCC(=O)Nc1cccc2ccccc12,0,-,-,-,0,-,-
c1ccc(CCc2nn3c(-c4ccncc4)nnc3s2)cc1,51,0,68,0,0,0,0
Cc1ccccc1C(=O)OCC(=O)Nc1cccc(S(=O)(=O)N2CCCCC2)c1,0,0,0,0,0,-,-
CC(=O)N1CCc2cc(Br)c(S(=O)(=O)CCC(=O)N3CCN(c4ccccn4)CC3)cc21,0,-,-,-,0,-,-
CN(c1ccc(C(=O)Nc2ccc(S(=O)(=O)N3CCCC3)cc2)cc1)S(C)(=O)=O,47,0,0,0,0,0,0
COc1ccc(NC(=O)C2Cc3c(-c4ccc(NC(C)=O)cc4)ccnc3O2)cc1OC (centres undefined),0,0,0,0,0,-,-
O=c1cccc2c1c1cc[nH]c3ccc(=O)n2c31,45.5,0,0,0,0,0,0
CCN(CC)CC(C)(C)C(=O)/C=C/c1ccc(/C=C/C(=O)C(C)(C)CN(CC)CC)cc1,93,0,0,91,74,89,101

# Bioassay records deposited in PubChem BioAssay by The Scripps Research Institute Molecular Screening Center.
